Assay results: PubChem BioAssay (NCATS)
Inconclusive results are not listed. Active and inactive are the calls of the source. Calls come from the whole dose curve; as a rule, active = well fitted cell-killing curve with a large enough effect; inconclusive = small, poorly fitted or top-dose-only effect, or effect the other way; inactive = flat fitted curve, though single readings scatter.

Legend:
Test in all cases: Primary qHTS to identify gynecologic anti-cancer compounds using libraries of approved drugs and bioactive compounds (AID 1345084); note: nearly all actives have a fitted effect of over 55% in size
C33A = conditions: Gynecologic cancer cell panel viability, ATPlite luminescence, 48 h; series mostly up to 57.5 µM
Summary of the method: (§1)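 Cells, 1,000 per well, plated 16 h, then exposed 48 h at 37 C to compounds. Viability by ATPlite luminescence after 15 min at room temperature.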

CAOV3 = conditions: Gynecologic cancer cell panel viability, ATPlite luminescence, 48 h; series mostly up to 57.5 µM
Summary of the method: as §1

CASKI = conditions: Gynecologic cancer cell panel viability, ATPlite luminescence, 48 h; series mostly up to 57.5 µM
Summary of the method: as §1

Es-2 = conditions: Gynecologic cancer cell panel viability, ATPlite luminescence, 48 h; series mostly up to 57.5 µM
Summary of the method: as §1

HeLa = conditions: Gynecologic cancer cell panel viability, ATPlite luminescence, 48 h; series mostly up to 57.5 µM
Summary of the method: as §1

Hek293T = conditions: Gynecologic cancer cell panel viability, ATPlite luminescence, 48 h, control line for the selectivity index; series mostly up to 57.5 µM
Summary of the method: as §1

JEG-3 = conditions: Gynecologic cancer cell panel viability, ATPlite luminescence, 48 h; series mostly up to 57.5 µM
Summary of the method: as §1

OV90 = conditions: Gynecologic cancer cell panel viability, ATPlite luminescence, 48 h; series mostly up to 57.5 µM
Summary of the method: as §1

PA-1 = conditions: Gynecologic cancer cell panel viability, ATPlite luminescence, 48 h; series mostly up to 57.5 µM
Summary of the method: as §1

SKOV3 = conditions: Gynecologic cancer cell panel viability, ATPlite luminescence, 48 h; series mostly up to 57.5 µM
Summary of the method: as §1

Tov-21-G = conditions: Gynecologic cancer cell panel viability, ATPlite luminescence, 48 h; series mostly up to 57.5 µM
Summary of the method: as §1

Tov112D = conditions: Gynecologic cancer cell panel viability, ATPlite luminescence, 48 h; series mostly up to 57.5 µM
Summary of the method: as §1
% is set by controls: 0 for no effect and ±100 for the full control effect.

CC1C(O)C(O)C2C(C(=O)OCCc3ccc(O)cc3)=COC(O[C@@H]3O[C@H](CO)[C@@H](O)[C@H](O)[C@H]3O)C12 (some centres not stated)
inactive: Potency (C33A) | Potency (CAOV3) | outcome (CASKI) | Potency (Es-2) | Potency (HeLa) | Potency (Hek293T) | Potency (JEG-3) | Potency (OV90) | Potency (PA-1) | Potency (SKOV3) | Potency (Tov-21-G) | Potency (Tov112D)

COC(=O)[C@@H](NC(=O)[C@H](CC(C)C)NC(=O)N(Cc1ccccc1)C[C@@H](O)[C@H](Cc1ccccc1)NC(=O)OC(C)(C)C)C(C)C
inactive: activity change, negative = cytotoxicity (C33A) 9.01% [at 11.6 µM] | activity change, negative = cytotoxicity (CAOV3) -0.568% [at 11.6 µM] | activity change, negative = cytotoxicity (CASKI) 1.08% [at 11.6 µM] | activity change, negative = cytotoxicity (Es-2) 0.55% [at 11.6 µM] | activity change, negative = cytotoxicity (HeLa) 4.24% [at 11.6 µM] | activity change, negative = cytotoxicity (Hek293T) -2.96% [at 11.6 µM] | activity change, negative = cytotoxicity (JEG-3) -2.99% [at 11.6 µM] | activity change, negative = cytotoxicity (OV90) -5.58% [at 11.6 µM] | activity change, negative = cytotoxicity (PA-1) 4.66% [at 11.6 µM] | activity change, negative = cytotoxicity (SKOV3) 21.9% [at 11.6 µM] | activity change, negative = cytotoxicity (Tov-21-G) -1.16% [at 11.6 µM] | activity change, negative = cytotoxicity (Tov112D) 11% [at 11.6 µM]

C[C@@H]1O[C@@H](O[C@H]2[C@H](O[C@H]3[C@H](O[C@H]4CC[C@@]5(C)C(CC[C@]6(C)C5CC=C5[C@@H]7CC(C)(C)C[C@@H](O)[C@]7(C)CC[C@]56C)C4(C)C)O[C@H](C(=O)O)[C@@H](O)[C@@H]3O)O[C@H](C(=O)O)[C@H](O)[C@@H]2O)[C@H](O)[C@H](O)[C@H]1O (some centres not stated)
inactive: activity change, negative = cytotoxicity (C33A) -4.31% [at 11.6 µM] | activity change, negative = cytotoxicity (CAOV3) -1.54% [at 11.6 µM] | activity change, negative = cytotoxicity (CASKI) 12.7% [at 11.6 µM] | activity change, negative = cytotoxicity (Es-2) -10.8% [at 11.6 µM] | activity change, negative = cytotoxicity (HeLa) 5.18% [at 11.6 µM] | activity change, negative = cytotoxicity (Hek293T) 6.67% [at 11.6 µM] | activity change, negative = cytotoxicity (JEG-3) -0.21% [at 11.6 µM] | activity change, negative = cytotoxicity (OV90) 9.77% [at 11.6 µM] | activity change, negative = cytotoxicity (PA-1) 12.6% [at 11.6 µM] | activity change, negative = cytotoxicity (SKOV3) 6.58% [at 11.6 µM] | activity change, negative = cytotoxicity (Tov-21-G) 9.44% [at 11.6 µM] | activity change, negative = cytotoxicity (Tov112D) 4.96% [at 11.6 µM]

CC1(C)C(=O)N2c3ccccc3C(O)(CC(C(=O)O)n3cnc4ccccc4c3=O)C2N1O (configuration not stated)
inactive: Potency (C33A) | Potency (CAOV3) | outcome (CASKI) | Potency (Es-2) | Potency (HeLa) | Potency (Hek293T) | Potency (JEG-3) | Potency (OV90) | Potency (PA-1) | Potency (SKOV3) | Potency (Tov-21-G) | Potency (Tov112D)

C=C1CCC(OC(C)=O)C2(C)CC3OC(=O)C(C)=C3CC12 (configuration not stated)
inactive: Potency (C33A) | Potency (CAOV3) | outcome (CASKI) | Potency (Es-2) | Potency (HeLa) | Potency (Hek293T) | Potency (JEG-3) | Potency (OV90) | Potency (PA-1) | Potency (SKOV3) | Potency (Tov-21-G) | Potency (Tov112D)

C=Cc1ccc(O[C@@H]2O[C@H](CO[C@@H]3O[C@@H](C)[C@H](O)[C@@H](O)[C@H]3O)[C@@H](O)[C@H](O)[C@H]2O)cc1
inactive: Potency (C33A) | Potency (CAOV3) | outcome (CASKI) | Potency (Es-2) | Potency (HeLa) | Potency (Hek293T) | Potency (JEG-3) | Potency (OV90) | Potency (PA-1) | Potency (SKOV3) | Potency (Tov-21-G) | Potency (Tov112D)
